Data from PubChem BioAssay AID720582 (The Scripps Research Institute Molecular Screening Center, 2013).
About 2,300 (0.62%) of roughly 370,000 compounds were called active. Many of the other results were omitted from the sample, so actives are more common in it than they were. Values without a mark were called inactive.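 Rule for the calls: active = inhibition above a per-campaign cutoff equal to the mean of compounds falling between control-based bounds plus 3 SD (cut at about 20% in these data); inactive = the rest.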

Target: Disintegrin and metalloproteinase domain-containing protein 10 (Homo sapiens) (UniProt O14672)
Sequence (O14672 214-748 limits assumed): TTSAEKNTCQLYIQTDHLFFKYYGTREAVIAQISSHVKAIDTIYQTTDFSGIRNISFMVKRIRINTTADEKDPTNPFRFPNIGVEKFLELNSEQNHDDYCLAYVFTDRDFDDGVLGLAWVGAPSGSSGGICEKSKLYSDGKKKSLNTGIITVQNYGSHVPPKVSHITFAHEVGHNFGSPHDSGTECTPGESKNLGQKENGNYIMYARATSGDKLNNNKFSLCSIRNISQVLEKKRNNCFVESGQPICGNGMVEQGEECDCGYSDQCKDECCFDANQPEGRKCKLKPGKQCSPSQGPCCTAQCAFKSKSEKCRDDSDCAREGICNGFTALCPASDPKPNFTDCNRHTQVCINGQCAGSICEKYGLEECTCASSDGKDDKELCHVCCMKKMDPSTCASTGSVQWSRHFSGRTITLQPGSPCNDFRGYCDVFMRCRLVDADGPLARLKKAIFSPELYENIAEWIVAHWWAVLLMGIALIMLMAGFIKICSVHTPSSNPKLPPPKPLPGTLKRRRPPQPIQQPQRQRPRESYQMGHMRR
Assay: blockers of ADAM10 peptide cleavage – biochemical, QFRET, HTS, primary screen (AID 720582);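 note: 0% = DMSO wells while the 100% control is not disclosed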
Conditions: recombinant ADAM10, EDANS/DABCYL FRET peptide cleavage, 3 h; at 7 µM; hits give high values

Q: With `O=C(NCc1ccccc1)c1onc(CSc2ccncc2)c1C(=O)NCc1ccccc1` as the compound, how does the inhibition read?
A: 6.67%

Q: With `O=S(=O)(c1ccccc1)N(Cc1cccc(F)c1)c1ccccc1` as the compound, how does the inhibition read?
A: 22.7% (active)

Q: For `COC(=O)[C@H](C(C)C)N(CCCc1cn(Cc2ccccc2)nn1)S(=O)(=O)c1ccc(F)cc1Br`, which inhibition is on record?
A: 2.42%

Q: How did the inhibition turn out when `CCCC1CCC2(CCCN2CCOC(=O)NCc2ccccc2)CC1` (stereo not given) was run?
A: -8.67%

Q: Which inhibition does the source give for `CCOc1ccc(-n2c(SCC(=O)Nc3cc(C)c(NC(=O)c4ccccc4)cc3OC)nnc2-c2cccs2)cc1` here?
A: 17.4%

Q: How did the inhibition turn out when `Cc1cccc(CCNS(=O)(=O)c2ccc3c(c2)NC(=O)CO3)c1` was run?
A: 0.59%

Q: With `COc1ccc(C(N)c2csc(NC(=O)Nc3cccc(C(F)(F)F)c3)n2)cc1` (stereo not given) as the compound, how does the inhibition read?
A: 25.5% (active)

Q: For `COc1cccc(CNC(=O)C2CCCN(c3nc4ccccc4o3)C2)c1OC` (stereo not given), which inhibition is on record?
A: 2.5%

Q: With `O=C(NNC(=O)c1cccc(S(=O)(=O)Nc2ccc(Cl)cc2)c1)c1ccc(=O)[nH]c1` as the compound, how does the inhibition read?
A: 2.04%

Q: `COc1cccc(Cn2cc(COC(=O)Nc3ccc(F)cc3)nn2)c1` was tested. Which inhibition did it give?
A: 3.55%

Q: For `COC(=O)c1ccccc1-n1cc(COC(=O)NCCc2ccccc2)nn1`, which inhibition is on record?
A: -5.72%

Q: For `O=C(NCCC1=CCCCC1)C1CCN(S(=O)(=O)c2ccc(Cl)s2)CC1`, which inhibition is on record?
A: -5.18%

Q: With `CCC(=O)Nc1ccc2c(c1)C(=O)N(C)[C@H]1CC[C@H](CC(=O)NCCOC)O[C@@H]1CO2` as the compound, how does the inhibition read?
A: 2.62%

Q: How did the inhibition turn out when `COC1=C[C@H](C(=O)NCCNC(C)=O)[C@H](C)[C@@H](c2ccccc2)CC1=O` was run?
A: 4.85%

Q: Which inhibition does the source give for `COC(=O)C1=C(C)N(C)C(C)=C(C(=O)OC)C1c1cccc(Br)c1` here?
A: 1.25%

Q: Which inhibition does the source give for `COc1ccc(NC(=S)NCC2CCN(c3ccc(OC)cc3)C2)cc1` (stereo not given) here?
A: 7.62%

Q: Which inhibition does the source give for `CCOC(=O)[C@]12CCCC3=C1N(CCC3)C(=O)[C@@H](CC(=O)NCC13CC4CC(CC(C4)C1)C3)C2` here?
A: 3.03%

Q: Which inhibition does the source give for `CC(C)(C)CN1C(=O)C(=O)NC[C@H]1Cc1cccc2ccccc12` here?
A: -16.5%

Q: `Cc1cc(C)cc(NC(=S)NCCc2c[nH]c3ccccc23)c1` was tested. Which inhibition did it give?
A: 28.5% (active)

Q: With `Cn1c(Cc2cccs2)nnc1SCC(=O)Nc1ccccc1` as the compound, how does the inhibition read?
A: -5.09%

Q: With `CCOC(=O)C1CCN(C(=O)C(C)(C)NC(=O)Nc2ccccc2Cl)CC1` as the compound, how does the inhibition read?
A: -4.18%

Q: For `CCCCCc1c(-c2ccc(OC)c(OC)c2)ncn1CCc1ccccc1OC`, which inhibition is on record?
A: 22.3% (active)

Q: With `C=CCN1C(=O)[C@@H](CC(=O)NCC2CCCCC2)[C@]2(C(=O)OC)CCCCC=C12` as the compound, how does the inhibition read?
A: 5.05%

Q: For `O=C1[C@H]2[C@@H](c3ccc(C(F)(F)F)cc3)N[C@]3(CCCN(Cc4ccc(Cl)cc4)C3=O)[C@H]2C(=O)N1Cc1ccccc1`, which inhibition is on record?
A: 17.5%

Q: For `CN(C)c1ccc(NC(=S)N(CCc2ccccc2)C2CC(=O)N(c3c(Cl)cccc3Cl)C2=O)cc1` (stereo not given), which inhibition is on record?
A: 11.2%
